Measured values taken from PubChem BioAssay (NCI).
Compounds without any hit were thinned out: in the full panel of roughly 83,000, 20% have a hit.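 Assay: single dose, 48 h. Readout: percent growth (0 = no net growth; negative = cell death). Active: <10.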 Calls of active or inactive are those of the source.

Key:
Test in all cases: NCI-60 one-dose screen, 48 h (100 = growth as untreated, 0 = no growth, -100 = all killed)
Conditions in all cases: 10 µM unless noted
[1] = tested on: NCI-H23 lung
[2] = tested on: NCI-H226 lung
[3] = tested on: NCI-H322M lung
[4] = tested on: HOP-62 NSCLC
[5] = tested on: NCI-H460 lung
[6] = tested on: HOP-92 NSCLC
[7] = tested on: NCI-H522 lung
[8] = tested on: A549/ATCC NSCLC
[9] = tested on: 786-0 renal
[10] = tested on: COLO 205 colon

Measured: growth

NC(Cc1ccc(O)cc1)C(=O)N/N=C/c1ccccc1O (stereo not given)
inactive: [1] 99.9% | [2] 103% | [3] 94% | [4] 105% | [5] 108% | [6] 56.6% | [7] 96.6% | [8] 97.5% | [9] 104% | [10] 123%

Cn1c(=O)c2c(ncn2CC(=O)Nc2ccc(S(N)(=O)=O)cc2)n(C)c1=O
inactive: [1] 104% | [2] 105% | [3] 107% | [4] 94.8% | [5] 108% | [6] 90.1% | [7] 86.7% | [8] 88.3% | [9] 94.9% | [10] 105%

COCCNC1=C(Cl)C(=O)c2ccccc2C1=O
inactive: [1] 64.8% | [2] 95.9% | [3] 113% | [4] 117% | [5] 95.4% | [6] 137% | [7] 96.1% | [8] 88.8% | [9] 114% | [10] 110%

c1ccc2[nH]c(-c3ccc(Nc4nc(N5CCCCC5)nc(N5CCOCC5)n4)cc3)nc2c1
inactive: [1] 19.7% | [2] 32.7% | [3] 35% | [6] 43.3% | [8] 13.9%
active: [4] -45.2% | [5] 0.809% | [7] 9.25% | [9] -57.3% | [10] -61.3%

COc1ccc(-c2cc(-c3cccs3)n(N=O)c(=O)c2C#N)cc1
inactive: [1] 89.1% | [2] 99.8% | [3] 106% | [4] 93.8% | [5] 102% | [6] 63.8% | [7] 93% | [8] 100% | [9] 93.5% | [10] 119%

CC1(C)NC2=C(C(Nc3cccnc3)N1)C(c1ccc([N+](=O)[O-])cc1)C(C(=O)c1ccc(N=[N+]=[N-])cc1)O2 (stereo not given)
inactive: [1] 103% | [2] 105% | [3] 100% | [4] 103% | [5] 95.4% | [6] 94% | [7] 96.7% | [8] 104% | [9] 100% | [10] 109%

Cn1cc(-c2nc(-c3cn(C)c4ncccc34)cs2)c2ccccc21
active: [7] -1.88%
inactive: [1] 43.6% | [2] 66.9% | [3] 58.5% | [4] 36.1% | [5] 16.7% | [6] 75.3% | [8] 38.8% | [9] 39.3% | [10] 32.8%

C#CCn1c2c(c3ccccc31)C[C@]1(C)[C@H]3CC[C@@H]4[C@@H]5C(=CCC[C@H]5C(=C)C)CC[C@@]4(C)[C@]3(C)CC[C@H]1C2(C)C
inactive: [1] 106% | [2] 102% | [3] 103% | [4] 97.1% | [5] 99.8% | [6] 124% | [7] 96.5% | [8] 102% | [9] 106% | [10] 104%

COc1ccc2c3c(c4ccccc4cc13)C(=O)N(CCN(C)CCN)C2=O
active: [1] -71.4% | [2] -67.4% | [3] -44.4% | [4] -77.4% | [5] -69.2% | [6] -7.66% | [7] -77.2% | [8] -78.3% | [9] -97.9% | [10] -82.7%

COC(=O)[C@@H]1[C@H]2C[C@H]3c4[nH]c5cc(OC)ccc5c4CCN3C[C@@H]2C[C@H](OC(=O)/C=C/c2ccnc(OC)c2)[C@H]1OC
inactive: [1] 86.4% | [2] 89.3% | [3] 83.2% | [4] 87% | [5] 102% | [6] 22.5% | [7] 73.3% | [8] 89% | [9] 91.2% | [10] 76.3%

Cc1ccsc1-c1ccc2c(c1)COC2(CCCN(C)C)c1ccc(F)cc1 (stereo not given)
active: [10] -43.9%
inactive: [1] 70.6% | [2] 93% | [3] 68.5% | [4] 69.4% | [5] 10.3% | [6] 41.6% | [7] 55.1% | [8] 45.9% | [9] 63.8%

Nc1c(Cl)cc(N=Nc2ccccc2)cc1Cl
inactive: [1] 88% | [2] 55.2% | [3] 86.7% | [4] 91.4% | [5] 65.1% | [6] 57.7% | [7] 96.8% | [8] 88.2% | [9] 101% | [10] 97.5%

O=C(O[C@@H]1Cc2c(O)cc(O)cc2O[C@@H]1c1cc(O)c(O)c(O)c1)c1cc(O)c2c(c1)OCO2
inactive: [1] 92.6% | [2] 93% | [3] 107% | [4] 98.5% | [5] 105% | [6] 95.1% | [7] 83.3% | [8] 82.5% | [9] 94.4% | [10] 104%

O=S(=O)(NCCNc1cc(-c2cn(-c3ccccc3)nc2-c2cccc(O)c2)ccn1)c1ccc(F)cc1
active: [7] 4.98% | [9] -9.01% | [10] -49.3%
inactive: [1] 33.6% | [2] 45.1% | [3] 58.7% | [4] 48% | [5] 22.9% | [6] 35.7% | [8] 26.9%

Cc1nnc2nc(N)[nH]n2c1=O
inactive: [1] 103% | [2] 111% | [3] 105% | [4] 109% | [5] 113% | [6] 66.5% | [7] 92.8% | [8] 99% | [9] 98.8% | [10] 121%

Cc1ccc2c(c1)c(-c1nc(-c3c[nH]c4ncccc34)cs1)cn2C
inactive: [1] 71.9% | [2] 88.9% | [3] 73.1% | [4] 105% | [5] 56.8% | [6] 83.8% | [7] 70.5% | [8] 87.8% | [9] 83% | [10] 112%

Cn1c2ccccc2c2c3c(c4c5cccnc5[nH]c4c21)C(=O)N(O)C3=O
inactive: [1] 15.1% | [2] 74.3% | [3] 62.6% | [4] 15.3% | [5] 14.7% | [6] 78.9% | [7] 47.6% | [8] 62.3% | [9] 36.6% | [10] 22.4%
